# Screens as filed in PubChem BioAssay.
# Sampled rows, rich in hits. Any-hit rate of the full collection: about 3.6%.
# TDP43 rescue = inhibitors of TDP-43 toxicity in yeast; TDP-43 expressing yeast growth rescue, BacTiter-Glo, 24 h; Potency, µM (series often up to 46.1 µM), for the others: at the highest dose growth rescue (activation), usual class: activators; actives 1.8% (n = 410,000); also: % of control where 0% means no effect; nearly all actives have a fitted effect of over 50% in size
#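 Growth rescue of TDP-43-toxic yeast measured as ATP luminescence (BacTiter-Glo). Cells grown to mid-log in raffinose, induced in galactose at OD600=0.02, exposed to compound 24 hr at 30 deg C.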
# ClpP mod = qHTS Assay for Activators of ClpP | ATP-dependent Clp protease proteolytic subunit (Bacillus subtilis (strain 168)), P80244 | purified B. subtilis ClpP, FRET peptide cleavage, 20 min | Potency, µM (top dose mostly 57.5 µM), inactives show at the highest dose activity change, negative = active | actives 1.9% (n = 340,000) | AID 651965, 2013; active = well fitted falling curve with a large enough effect; inconclusive = small, poorly fitted or top-dose-only effect; inactive = no such curve, though single readings can be large or run the other way; also: the source files actives as falling curves though it sought activators and does not explain the sign; nearly all actives have a fitted effect of over 65% in size
# Target sequence (P80244 whole entry, looked up): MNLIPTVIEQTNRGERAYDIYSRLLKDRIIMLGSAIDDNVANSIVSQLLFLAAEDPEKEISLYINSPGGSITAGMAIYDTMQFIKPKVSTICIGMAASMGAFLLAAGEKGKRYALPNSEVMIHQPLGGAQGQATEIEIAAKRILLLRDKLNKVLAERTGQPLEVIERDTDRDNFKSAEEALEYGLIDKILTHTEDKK
#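 ClpP 10 microg/mL final, pH 8 Tris/KCl buffer with BSA, glycerol, Tween-20; compound pinned in; FRET-FV substrate; RT 20 min; Ex320/Em430; ΔFRET vs ADEP 5.8 microM, DMSO, no enzyme.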
# MmCpn inh = blocks the Methanococcus maripaludis chaperonin Mm-Cpn; purified Mm-Cpn ATPase, ADP Transcreener TR-FRET; Potency, µM (doses to about 76.9 µM), for the others: top-dose activity, negative = inhibition, most hits filed as inhibitors; actives 0.031% (n = 330,000); AID 504842; also: % is scaled to controls: 0 for no effect and ±100 for the full control effect; nearly all actives have a fitted effect of over 80% in size
#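 Quantitative HTS used 25 nM Mm-CPN and 10 uM ATP in magnesium/KCl Tris buffer, pH 7.4, with 1 mM DTT. Hydrolysis ran 30 min at 37°C; ADP was read by HTRF.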
# Abeta yeast res = restores growth of yeast expressing A-beta42 peptide; actives 0.063% (n = 410,000); AID 1347071; yeast expressing A-beta42, growth rescue, OD600, 48 h; response scale: 0% DMSO, 100% iron-clioquinol control; Potency, µM (series often up to 46.1 µM), hits mostly activators; also: nearly all actives have a fitted effect of over 55% in size
#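 Growth rescue measured by 600 nm absorbance after 48 h yeast culture at 30 C with compound. Values normalized between DMSO and an equimolar ferric chloride plus clioquinol control.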
# aSyn rescue = inhibitors of alpha-synuclein toxicity in yeast. Yeast expressing alpha-synuclein, growth rescue, BacTiter-Glo, 24 h. Potency, µM (titrated, usually from 46.1 µM), for inactives: at the highest dose growth rescue (activation), actives largely listed as activators. actives 0.14% (n = 370,000); also: % of control where 0% means no effect; nearly all actives have a fitted effect of over 65% in size
#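 Rescue of yeast growth: cells expressing toxic alpha-synuclein, induced in galactose at OD600 0.02, incubated with compound 24 h at 30 C. ATP luminescence quantified growth; inhibitors of toxicity appear as activators.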
# FUS yeast rescue = suppressors of FUS proteinopathy in yeast; AID 1347120; actives 0.24% (n = 390,000); Potency, µM (highest dose often 76.6 µM), hits mostly activators; S. cerevisiae FUS-expressing, growth rescue, OD600, 24 h;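 also: plate controls were DMSO vehicle for no effect and reference control for full effect; nearly all actives have a fitted effect of over 55% in size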
#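 Absorbance at 600 nm, taken 24hr after compound addition, measured rescue of FUS-yeast growth at 30C. Induction used 2% galactose with seeding at OD 0.005. Controls: CP55940 from 92uM final, DMSO only.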
# Active calls of the source: *; i = inactive; ? = inconclusive; / = no result shown; [ ] = another dose, or the depositor's remark. Unless noted, calls follow the shape of the dose curve; as a rule, active = well fitted curve in the direction sought with a large enough effect; inconclusive = small, poorly fitted or top-dose-only effect, or another doubt; inactive = no such curve, though single readings can be large; an effect the other way counts as inactive or inconclusive. Potency is read from the fitted curve at half-maximal effect.
SMILES,TDP43 rescue,ClpP mod,MmCpn inh,Abeta yeast res,aSyn rescue,FUS yeast rescue
COc1ccc(-c2cccc(NS(=O)(=O)c3cc(C)c(Cl)cc3C)c2)nn1,18µM*,-1%,/,i,/,?
COCCCn1c(SCC(=O)Nc2ccc(F)cc2)nc2c(sc3ccccc32)c1=O,19%,6%,/,i,/,i
O=C1CCC[C@H]2C[C@H](NCc3ccccc3F)CC[C@]23CCCN13,/,/,/,/,/,i
CCC(=O)N1CCc2cc(Br)cc(S(=O)(=O)CCC(=O)N3CCN(c4cccc(C(F)(F)F)c4)CC3)c21,3%,-1%,/,i,/,i
CCOC(=O)c1cc(-c2cc3ccccc3o2)nc2c1c(=O)[nH]c(=O)n2CCOC,-2%,7.1µM*,-5%,i,-15%,i
CCC(C)NC(=O)c1c(C)oc2nc(C)nc(N3CCOCC3)c12 (stereo not given),19%,0%,/,i,/,i
O=C1c2ccccc2NC(c2ccccc2)N1Cc1ccco1 (stereo not given),5%,28µM*,17%,i,8%,i
O=S(=O)(c1ccc(OC(F)(F)F)cc1)N1CCN(c2nc(-c3ccccc3)nc3ccccc23)CC1,/,-21%,/,/,-3%,/
CC(=O)Nc1cccc(OCCCOc2cccc([N+](=O)[O-])c2)c1,13µM*,-1%,/,i,-7%,/
CC(Nc1oc(-c2ccc(COc3ccc(Cl)cc3)o2)nc1C#N)c1ccccc1 (stereo not given),8%,?,/,i,/,i
COC(=O)Cn1c(=NC(=O)c2cc(OC)cc(OC)c2)sc2cc(OC)ccc21,5%,28µM*,-5%,i,12%,i
O=C(Nc1ccc(-c2csc(Nc3cccc(C(F)(F)F)c3)n2)cc1)c1ccccc1,20%,?,-4%,i,-10%,i
Cn1cnc([N+](=O)[O-])c1S(=O)(=O)Oc1cccc2ccccc12,?,/,/,i,-47%,i
O=C(CCn1ccc2cc(S(=O)(=O)N3CCCC3)ccc21)NCc1cccc(Br)c1,6%,-2%,/,i,/,?
O=C(Nc1ccc2nc(SCCOc3ccccc3Cl)sc2c1)c1cccs1,19%,11µM*,/,i,/,i
CCN1C(=O)C(CC(=O)Nc2ccccc2Cl)N(NC(=O)c2cccc(F)c2)C1=S (stereo not given),6.3µM*,3%,-2%,i,15%,/
CCS(=O)(=O)NCCc1cc2ccc(C)cc2[nH]c1=O,-16%,28µM*,0%,i,-5%,i
CCCCCc1nc2c(C#N)c(-c3ccc(Cl)cc3)ccn2n1,0%,28µM*,-1%,i,1%,i
Clc1ccc(C2=C3CCCCn4c(-c5ccccc5)c[n+](c43)C2)cc1,5%,10µM*,-1%,i,2%,i
CCOC(=O)C1=C(CNCc2ccccc2)NC(=O)NC1c1ccc(C)cc1 (stereo not given),21%,-3%,/,i,/,i
CCOC(=O)c1c(NC(=S)Nc2cccnc2)sc(C)c1C,13µM*,-2%,-7%,i,6%,i
COc1ccc2c(c1)c(C(C)=O)c(C)n2CCc1ccc(OC)c(OC)c1,20µM*,0%,-2%,i,2%,i
O=S(=O)(Cc1ccc(Cl)cc1)c1ccccc1-c1nnc(-c2ccccc2)o1,-2%,32µM*,-4%,i,-2%,i
CCc1ccc(N2CC(C(=O)N3CCN(c4ccccn4)CC3)CC2=O)cc1 (stereo not given),3%,28µM*,-1%,i,6%,i
COc1ccc(-c2cn3nc(N4CCCC(C(=O)NCc5ccccc5OC)C4)sc3n2)cc1 (stereo not given),-3%,1%,/,i,/,i
SMILES,TDP43 rescue,ClpP mod,MmCpn inh,Abeta yeast res,aSyn rescue,FUS yeast rescue
CCCCOc1ccccc1C(=O)Nc1nonc1-c1ccccc1,?,-9%,/,i,/,i
O=C(Nc1cccc(C(F)(F)F)c1)C1Cc2c(-c3ccc(Cl)cc3)ccnc2O1 (stereo not given),20µM*,-22%,/,i,?,i
COc1cccc(-c2cc3nc(-c4ccccc4)cc(N4CCN(C(=O)c5ccoc5)CC4)n3n2)c1,16µM*,4%,/,i,5%,?
CC(=O)Oc1ccc2nc(/C=C/c3ccc(C=O)cc3)oc(=O)c2c1,-7%,/,0%,i,-11%,i
CS(=O)(=O)N(CC(=O)N/N=C/c1cccc2c1OCCO2)c1ccccc1Br,5%,?,-2%,i,-14%,i
CCOC(=O)Cc1c(C)c2c(O)cc(O)cc2oc1=O,-17%,25µM*,-11%,i,5%,i
COc1ccc(C=C2CS(=O)(=O)CC(=Cc3ccc(OC)cc3)C2=O)cc1,?,-1%,/,i,13µM*,i
CCOc1ccc(Oc2c(C)oc3cc(O)ccc3c2=O)cc1,-21%[0.397 µM],/,-2%,?,7%,i
CCOc1ccc2[nH]c(=O)c(CN(CCO)C(=O)c3ccccc3F)cc2c1,-11%,32µM*,0%,i,1%,i
O=C1OCC(c2ccccc2)=C1c1ccccc1,18µM*,35µM*,-4%,i,-2%,i
COc1ccccc1NC(=O)c1ccc(NC(=O)CN2CCCCC2)cc1,-22%,/,-2%,i,1%,i
NC(=O)C1CCN(c2nc(-c3ccc(C(F)(F)F)cc3)cs2)CC1,/,/,-21%,/,/,/
CCOC(=O)CSc1nnc2c(n1)C1(C)CCC2C1(C)C (stereo not given),8%,0%,0%,i,0%,i
CC(C)(C)c1ccc(OCC(=O)O/N=C(\N)c2ccncc2)cc1,19%,16µM*,/,i,4%,?
CC(=O)NC(c1cc(F)c2cccnc2c1O)C(C)C (stereo not given),/,/,1%,/,/,/
CC(=O)Nc1ccc(-c2cc3ccccc3o2)cc1,24%,14µM*,0%,i,-2%,/
NC(=S)N/N=C\c1c2ccccc2cc2ccccc12,20µM*,-1%,-2%,?,?,i
CCOC(=O)c1sc2nc(N3CCOCC3)c3c(c2c1N)CCN(Cc1ccccc1)C3,-5%,25µM*,1%,i,8%,i
Cc1ccc(Cn2ccn(Cc3ccccc3C)c(=O)c2=O)cc1,3%,0%,/,i,/,i
COCc1cc(C)nc(N2CCNCC2)c1C#N,-9%,16µM*,3%,i,7%,i
